PubChem BioAssay AID623979 (Broad Institute, 2012)
Measured potencies and affinities stand elsewhere. Records with an inconclusive call do not appear. Active and inactive are the calls of the source.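 Rule for the calls: active = fitted half-maximal inhibition concentration at or below twice the top tested dose in every test run; inconclusive = runs disagree, or a weak flat response or poor fit; inactive = the rest, including flat or wrong-direction curves.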

What follows are molecules tested against Cyclin-dependent kinase 5 activator 1 (Homo sapiens) + Cyclin-dependent kinase 5 (Homo sapiens) (UniProt Q15078+Q00535) (assay: CDK5-p25 kinase inhibition, dose response, selectivity assay for GSK3beta inhibitor project, biochemical, microfluidic mobility shift, dry powder, set 2 (AID 623979)). Settings: recombinant CDK5-p25, Caliper peptide conversion, 55 min; series mostly up to 35 µM.
Cyclin-dependent kinase 5 activator 1 (Homo sapiens) + Cyclin-dependent kinase 5 (Homo sapiens), sequence (Q00535 whole entry, looked up): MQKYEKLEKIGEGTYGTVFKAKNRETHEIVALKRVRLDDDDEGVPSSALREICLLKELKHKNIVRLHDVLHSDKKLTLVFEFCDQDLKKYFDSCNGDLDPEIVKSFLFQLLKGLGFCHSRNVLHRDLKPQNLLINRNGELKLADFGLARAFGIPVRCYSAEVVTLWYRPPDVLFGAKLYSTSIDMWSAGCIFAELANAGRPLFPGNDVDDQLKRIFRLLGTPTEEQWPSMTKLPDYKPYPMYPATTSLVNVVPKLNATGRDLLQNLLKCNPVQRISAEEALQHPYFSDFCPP
Cyclin-dependent kinase 5 activator 1 (Homo sapiens) + Cyclin-dependent kinase 5 (Homo sapiens), sequence (Q15078 whole entry, looked up): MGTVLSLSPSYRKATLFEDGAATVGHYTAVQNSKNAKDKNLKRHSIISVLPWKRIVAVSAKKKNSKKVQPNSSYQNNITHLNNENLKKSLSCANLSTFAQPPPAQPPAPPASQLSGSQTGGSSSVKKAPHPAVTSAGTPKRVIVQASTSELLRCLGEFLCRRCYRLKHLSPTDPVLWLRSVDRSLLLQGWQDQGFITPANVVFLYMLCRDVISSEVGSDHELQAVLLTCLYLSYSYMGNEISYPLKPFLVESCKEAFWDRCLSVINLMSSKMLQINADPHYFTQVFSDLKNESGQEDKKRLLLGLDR
In the case of `CCOc1ccccc1/C=N/NC(=O)c1nnn(-c2nonc2N)c1CN1CCCCCC1`, the outcome is reported as “inactive”.
With `COc1cc(C(=O)N2CCN(c3ccccn3)CC2)cc(OC)c1OC` the outcome was “inactive”.
For `Nc1nonc1-n1nnc(C(=O)N/N=C/c2cccc(Cl)c2)c1CN1CCCCCC1`, the outcome was “inactive”.
With `Cc1cccc(OCC(=O)Nc2ccc3c(c2)C(=O)NC3=O)c1` the outcome was “inactive”.
With `Nc1nonc1-n1nnc(C(=O)N/N=C/c2c(F)cccc2Cl)c1-c1ccc2c(c1)OCO2` the outcome was “inactive”.
For `Nc1nc(NCC2CCCO2)nc(Nc2ccc(F)cc2)c1[N+](=O)[O-]` (stereo not given), the outcome was “inactive”.
`Cc1ccc(S(=O)(=O)N2CCN(CC(=O)N/N=C/c3ccccn3)CC2)cc1` was tested, and the outcome was “inactive”.
For `COC(=O)c1ccc(CSc2ccc3nnc(-c4ccc(F)cc4)n3n2)o1`, the outcome was “inactive”.
`Clc1ccc(CSc2nnc(-c3ccncc3)o2)c(Cl)c1` was tested, and the outcome was “inactive”.
With `Nc1nc(NCC2CCCO2)nc(Nc2ccc(Cl)cc2)c1[N+](=O)[O-]` (stereo not given) the outcome was “inactive”.
